Laboratory results as given in PubChem BioAssay AID1159580 (chemical genetic matrix, 2015).
The whole screen tested about 5,500 compounds, of which about 2,000 (36%) were called active. About 18% were inconclusive and are not listed. Cut-off read from the data, not from the text of the source: active = normalized growth mostly below about 0.91 (no sharp cut-off); inconclusive = no clear call, values can overlap the other calls; inactive = mostly above about 0.92. The list shows a part of the results.

Test: chemical genetic growth profiling, strain panel (AID 1159580);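 note: tested at 20 µM; growth read once vehicle control cultures reached saturation at 30 °C; 1 = growth at the plate median or of vehicle wells; lower values mean less growth of the strain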
Settings: S. cerevisiae deletion strains, growth OD

Measured: normalized growth

COc1ccc(N=C2SCC(c3ccc(C)cc3)=NN2CCO)cc1
inactive: locus YAR019C, strain CDC15, stronger effect = lower value 0.975 | locus YBL105C, strain PKC1, stronger effect = lower value 0.985 | locus YBR135W, strain CKS1, stronger effect = lower value 0.979 | locus YBR136W, strain MEC1, stronger effect = lower value 0.972 | locus YBR160W, strain CDC28, stronger effect = lower value 0.982 | locus YDL017W, strain CDC7, stronger effect = lower value 0.982 | locus YDL028C, strain MPS1, stronger effect = lower value 0.971 | locus YDL101C, strain DUN1, stronger effect = lower value 0.982 | locus YDL108W, strain KIN28, stronger effect = lower value 0.981 | locus YDL132W, strain cdc53, stronger effect = lower value 0.98 | locus YDL214C, strain PRR2, stronger effect = lower value 0.975 | locus YDR052C, strain DBF4, stronger effect = lower value 0.988 | locus YDR054C, strain cdc34, stronger effect = lower value 0.979 | locus YDR226W, strain ADK1, stronger effect = lower value 0.981 | locus YDR477W, strain SNF1, stronger effect = lower value 0.958 | locus YER123W, strain YCK3, stronger effect = lower value 0.943 | locus YER133W, strain GLC7, stronger effect = lower value 0.971 | locus YFL009W, strain cdc4, stronger effect = lower value 0.972 | locus YFL029C, strain CAK1, stronger effect = lower value 0.964 | locus YFR003C, strain YPI1, stronger effect = lower value 0.98 | locus YFR019W, strain FAB1, stronger effect = lower value 0.985 | locus YFR028C, strain CDC14, stronger effect = lower value 0.972 | locus YGR040W, strain KSS1, stronger effect = lower value 0.961 | locus YGR052W, strain FMP48, stronger effect = lower value 1.01 | locus YGR092W, strain DBF2, stronger effect = lower value 0.947 | locus YHR030C, strain SLT2, stronger effect = lower value 0.95 | locus YHR079C, strain IRE1, stronger effect = lower value 0.968 | locus YHR082C, strain KSP1, stronger effect = lower value 0.991 | locus YHR205W, strain SCH9, stronger effect = lower value 0.987 | locus YIL147C, strain SLN1, stronger effect = lower value 0.977 | locus YJL095W, strain BCK1, stronger effect = lower value 0.973 | locus YJL128C, strain PBS2, stronger effect = lower value 0.955 | locus YJL157C, strain FAR1, stronger effect = lower value 0.979 | locus YJR016C, strain ILV3, stronger effect = lower value 0.979 | locus YJR066W, strain TOR1 (second series), stronger effect = lower value 0.925 | locus YJR066W, strain TOR1, stronger effect = lower value 0.962 | locus YKL048C, strain ELM1, stronger effect = lower value 0.997 | locus YKL067W, strain YNK1, stronger effect = lower value 0.971 | locus YKL101W, strain HSL1, stronger effect = lower value 0.976 | locus YKL193C, strain SDS22, stronger effect = lower value 0.975 | locus YKL203C, strain TOR2, stronger effect = lower value 1.02 | locus YLR113W, strain HOG1, stronger effect = lower value 0.915 | locus YLR133W, strain CKI1, stronger effect = lower value 0.976 | locus YLR403W, strain SFP1, stronger effect = lower value 0.976 | locus YML070W, strain DAK1, stronger effect = lower value 0.956 | locus YMR001C, strain CDC5, stronger effect = lower value 0.984 | locus YMR205C, strain PFK2 (second series), stronger effect = lower value 0.971 | locus YMR277W, strain FCP1, stronger effect = lower value 0.978 | locus YNL006W, strain LST8, stronger effect = lower value 0.986 | locus YNL020C, strain ARK1, stronger effect = lower value 0.983 | locus YNL161W, strain CBK1, stronger effect = lower value 0.978 | locus YNL183C, strain NPR1, stronger effect = lower value 0.941 | locus YNL207W, strain RIO2, stronger effect = lower value 0.978 | locus YNL222W, strain SSU72, stronger effect = lower value 0.972 | locus YNL307C, strain MCK1 (second series), stronger effect = lower value 0.98 | locus YOL078W, strain AVO1, stronger effect = lower value 0.977 | locus YOL136C, strain PFK27, stronger effect = lower value 0.96 | locus YOR061W, strain CKA2, stronger effect = lower value 0.983 | locus YOR119C, strain RIO1, stronger effect = lower value 0.999 | locus YOR231W, strain MKK1, stronger effect = lower value 0.963 | locus YOR329C, strain SCD5, stronger effect = lower value 0.983 | locus YPL031C, strain PHO85, stronger effect = lower value 0.969 | locus YPL153C, strain RAD53, stronger effect = lower value 0.97 | locus YPL204W, strain HRR25, stronger effect = lower value 0.961 | locus YPL209C, strain IPL1, stronger effect = lower value 0.977 | locus YPL256C, strain CLN2, stronger effect = lower value 0.946 | locus YPR025C, strain CCL1, stronger effect = lower value 0.985 | locus YPR106W, strain ISR1, stronger effect = lower value 0.979 | locus YPR111W, strain DBF20, stronger effect = lower value 0.968 | strain NNK1, stronger effect = lower value 0.983 | strain TSCII, stronger effect = lower value 0.982
